PAFAH2 inh: PAFAH2 (human) inhibition; recombinant PAFAH2, FP-rhodamine activity probe, fluorescence polarization; inhibition, % at 3.39 µM; actives 0.99% (n = 340,000); AID 492956;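 active = inhibition above the mean over all tested compounds plus 3 SD, cut at about 30% in these data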;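 note: inhibitors block probe labeling of enzyme so polarization drops; 0% = enzyme with DMSO and 100% = wells lacking PAFAH2 protein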
PAFAH1B3 FP inh: inhibitors of human PAFAH1B3 | Q15102 | inhibition, % at 3.39 µM | recombinant PAFAH1B3, FP-rhodamine probe, fluorescence polarization | actives 0.28% (n = 340,000);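 active = inhibition above the screen-wide average of all tested compounds plus 3 SD, cut at about 25% in these data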;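 note: 0% = enzyme with DMSO only and 100% = wells lacking PAFAH1B3 protein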
Target sequence (Q15102 whole entry, looked up): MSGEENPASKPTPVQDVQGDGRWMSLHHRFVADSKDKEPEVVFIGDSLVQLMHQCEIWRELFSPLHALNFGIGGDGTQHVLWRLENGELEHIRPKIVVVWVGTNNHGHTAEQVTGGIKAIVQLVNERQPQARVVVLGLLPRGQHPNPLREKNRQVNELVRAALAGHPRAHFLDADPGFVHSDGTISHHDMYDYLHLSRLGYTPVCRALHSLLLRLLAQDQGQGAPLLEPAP
PME-1 inh: PME-1 (human) inhibition | recombinant PME-1, FP-Rh probe fluorescence polarization | inhibition, % at 5.9 µM | actives 0.53% (n = 320,000);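 active = inhibition above the campaign mean of all compounds plus 3 SD, cut at about 26% in these data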;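 note: competitive labeling of PME-1 active site by serine hydrolase directed probe; 0% = PME-1 with DMSO and 100% = wells lacking PME-1 enzyme; inhibitors block probe labeling so polarization falls and inhibition rises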
Fam108B inh: blocks mouse Fam108B hydrolase in RBBP9 counter-screen; recombinant Fam108B, FP-Rh probe fluorescence polarization; inhibition, % at 9.51 µM; actives 0.33% (n = 300,000);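 active = inhibition above the screen mean inhibition plus 3 SD, computed separately per campaign, cut at about 18% in these data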;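 note: inhibitors lower polarization as less probe binds the enzyme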
PAFAH1B2 inh: inhibitors of human PAFAH1B2; P68402; recombinant PAFAH1B2, FP-rhodamine activity probe, fluorescence polarization; inhibition, % at 3.39 µM; actives 1.2% (n = 340,000); AID 492953;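 active = inhibition above the mean of all tested compounds plus 3 SD, cut at about 24% in these data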;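 note: 0% = enzyme with DMSO and 100% = wells lacking PAFAH1B2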
Target sequence (P68402 whole entry, looked up): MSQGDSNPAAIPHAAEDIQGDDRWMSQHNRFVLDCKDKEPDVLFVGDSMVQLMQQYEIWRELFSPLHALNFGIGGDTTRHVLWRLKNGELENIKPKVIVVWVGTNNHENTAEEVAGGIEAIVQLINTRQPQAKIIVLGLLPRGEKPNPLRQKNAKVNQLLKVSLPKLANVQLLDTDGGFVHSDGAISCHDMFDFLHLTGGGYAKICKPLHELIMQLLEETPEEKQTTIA
pPAFAH inh: inhibitors of human plasma PAF acetylhydrolase (pPAFAH); Q13093; AID 463082; recombinant pPAFAH, FP-rhodamine probe fluorescence polarization; actives 1.5% (n = 330,000); inhibition, % at 3.39 µM;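 active = inhibition above the mean inhibition across the screen plus 3 SD, cut at about 25% in these data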;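 note: inhibitors block binding of the rhodamine activity-based probe so polarization drops; 0% = enzyme with DMSO and 100% = wells lacking pPAFAH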
pPAFAH FP conf: pPAFAH (human) inhibition, confirmed. shares compounds with pPAFAH inh. recombinant pPAFAH, FP-Rh probe fluorescence polarization. inhibition, % at 3.39 µM. actives 72% (n = 2,300). AID 463230;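 active = mean inhibition of the triplicate above the hit cutoff set for the earlier primary screen, cut at about 25% in these data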;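 note: 0% = enzyme with DMSO and 100% = wells lacking pPAFAH enzyme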
Numbers without * were called inactive. A selection: hits, their analogues and other compounds. The true share with any hit is near 2.8%.

Screening O=C(COC(=O)c1ccc2c(c1)OCCO2)Nc1cc(Cl)ccc1Cl returned PAFAH2 inh 21, PAFAH1B3 FP inh -7, PME-1 inh -22, Fam108B inh -14, PAFAH1B2 inh -12 and pPAFAH inh 10.
Screening CC(=O)OC(COc1ccccc1)Cn1cnc2cc(C)c(C)cc21 (centres undefined) returned PAFAH2 inh -8, PAFAH1B3 FP inh -2, PME-1 inh -7, Fam108B inh -3, PAFAH1B2 inh 6 and pPAFAH inh -11.
C#CCNc1cc(C)nc2ncnn12 was read as PAFAH2 inh 8, PAFAH1B3 FP inh -6, PME-1 inh -5, Fam108B inh 2, PAFAH1B2 inh -1, pPAFAH inh 51* and pPAFAH FP conf 2.
CC(=O)c1ccc(N2CCN(C(=O)c3ccc(Cn4c(=S)[nH]c5ccc(N6CCOCC6)cc5c4=O)cc3)CC2)cc1 was read as PAFAH2 inh 13, PAFAH1B3 FP inh 12, PME-1 inh -1, Fam108B inh -1, PAFAH1B2 inh 5, pPAFAH inh 49* and pPAFAH FP conf 23.
For CCCN(CC(=O)Nc1ccccc1C)C(=O)c1nn(CC)c(=O)c2ccccc12 the results were PAFAH2 inh -4, PAFAH1B3 FP inh 9, PME-1 inh 6, PAFAH1B2 inh -7 and pPAFAH inh 2.
Screening OCC1OC(n2ccc3c(SCc4ccccc4)ncnc32)C(O)C1O (centres undefined) returned PAFAH2 inh 7, PAFAH1B3 FP inh 14 and PAFAH1B2 inh 6.
`CC(C)Cn1c(=O)c(C(=O)NCc2ccccn2)c(O)c2ccccc21` gave PAFAH2 inh -4, PAFAH1B3 FP inh 9, PME-1 inh -3, Fam108B inh -2, PAFAH1B2 inh -3, pPAFAH inh 56* and pPAFAH FP conf 3.
`Cc1ccc(C)c(OCCC(=O)OCC(=O)NCCc2ccc(S(N)(=O)=O)cc2)c1` gave PAFAH2 inh 1, PAFAH1B3 FP inh 5, PME-1 inh 3, Fam108B inh -2, PAFAH1B2 inh 7 and pPAFAH inh 4.
Screening COc1ccc(-n2nc3c(c2NC(=O)c2ccc(Br)o2)CS(=O)(=O)C3)cc1 returned PAFAH2 inh -4, PAFAH1B3 FP inh 7, PME-1 inh -1, Fam108B inh 0, PAFAH1B2 inh 3 and pPAFAH inh 6.
Screening CC/C(=N\Nc1ccnc2cc(Cl)ccc12)c1ccc(O)cc1 returned PAFAH2 inh -3, PAFAH1B3 FP inh 9, PME-1 inh 25, Fam108B inh 8, PAFAH1B2 inh 7 and pPAFAH inh 6.
Screening COc1ccc(N2CCN(Cc3nc4ccsc4c(=O)[nH]3)CC2)cc1 returned PAFAH2 inh -1, PAFAH1B3 FP inh 5, PME-1 inh -4, Fam108B inh 3, PAFAH1B2 inh 1 and pPAFAH inh 0.
`CC(C(=O)NC1CCCCC1)N1CCN(C)CC1` (centres undefined) gave PAFAH2 inh -4, PAFAH1B3 FP inh 0, PME-1 inh 4, Fam108B inh 3, PAFAH1B2 inh 5 and pPAFAH inh 5.
Clc1ccc2c(NCc3ccccn3)ccnc2c1 was read as PAFAH2 inh 3, PAFAH1B3 FP inh 1, PME-1 inh -8, Fam108B inh 6, PAFAH1B2 inh 5 and pPAFAH inh 0.
Screening O=C(Oc1ccc(N(Cc2cccs2)C2=NS(=O)(=O)c3ccccc32)cc1)c1ccccc1Cl returned PAFAH2 inh 2, PAFAH1B3 FP inh 6, PME-1 inh 0, Fam108B inh 1, PAFAH1B2 inh 8 and pPAFAH inh 4.
For Cn1c(N)c(C(=O)COC(=O)c2ccnc3ccccc23)c(=O)n(C)c1=O the results were PAFAH2 inh -9, PAFAH1B3 FP inh 2, PME-1 inh -2, Fam108B inh -1, PAFAH1B2 inh 6 and pPAFAH inh 4.
O=C(NCc1ccc(OC(F)(F)F)cc1)C1CC(c2c(Cl)cccc2Cl)=NO1 (centres undefined) was read as PAFAH2 inh -8, PAFAH1B3 FP inh 2, PME-1 inh -3, Fam108B inh 0, PAFAH1B2 inh 10, pPAFAH inh 38* and pPAFAH FP conf 22.

Screens from PubChem BioAssay.
